# The supplement of paper PMC10849652
# Of roughly 7,900 targets only a part is listed; those with a hit were picked by preference. About 0.6% of all pairs of compound and target were hits. A number with no mark means an inactive call.
# Key:
# Test in all cases: log2 fold change, soluble protein after heating vs DMSO (PISA); higher = thermal stabilisation; K562 cells, 10 uM, 30 min; active = over 0.2 and 3.5 SD of the protein, either way, in both replicates (recomputed)
# [1] = target: YWHAB (UniProt P31946)
# How it was run: (§1)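 Thermal stability values are relative to control samples and come from duplicates. They are expressed as log2 fold changes. For measurement, K562 cells (2×10^6 cells/mL) received 10 μM compound for 30 min, and aliquots were heated for 3 min over 48°C-58°C, pooled, and extracted at 4°C in PBS with 0.5% NP-40. Soluble protein, the supernatant after 21,000xg for 90 min, was quantified by TMTpro 16plex LC-MS/MS with equalised channel sums.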
# [2] = target: YWHAQ (UniProt P27348)
# How it was run: as §1
# [3] = target: YWHAZ (UniProt E7ESK7)
# How it was run: as §1
# [4] = target: YWHAZ (UniProt P63104)
# How it was run: as §1
# [5] = target: YY1 (UniProt P25490)
# How it was run: as §1
# [6] = target: ZADH2 (UniProt Q8N4Q0)
# How it was run: as §1
# [7] = target: ZBTB21 (UniProt Q9ULJ3)
# How it was run: as §1
# [8] = target: ZBTB43 (UniProt O43298)
# How it was run: as §1
# [9] = target: ZC3H18 (UniProt Q86VM9)
# How it was run: as §1
# [10] = target: ZC3H8 (UniProt Q8N5P1)
# How it was run: as §1
# [11] = target: ZC3HC1 (UniProt Q86WB0)
# How it was run: as §1
# [12] = target: ZCCHC9 (UniProt Q8N567)
# How it was run: as §1
# [13] = target: ZDHHC17 (UniProt Q8IUH5)
# How it was run: as §1
# [14] = target: ZDHHC20 (UniProt Q5W0Z9)
# How it was run: as §1
# [15] = target: ZDHHC5 (UniProt Q9C0B5)
# How it was run: as §1
# [16] = target: ZDHHC7 isoform 2 (UniProt Q9NXF8)
# How it was run: as §1
# [17] = target: ZBTB17 isoform 2 (UniProt Q13105)
# How it was run: as §1
# [18] = target: ZDHHC8 isoform 3 (UniProt Q9ULC8)
# How it was run: as §1
# [19] = target: ZDHHC6 (UniProt Q9H6R6)
# How it was run: as §1
# Sequence of ZDHHC8 isoform 3 (Q9ULC8 whole entry, looked up, canonical isoform): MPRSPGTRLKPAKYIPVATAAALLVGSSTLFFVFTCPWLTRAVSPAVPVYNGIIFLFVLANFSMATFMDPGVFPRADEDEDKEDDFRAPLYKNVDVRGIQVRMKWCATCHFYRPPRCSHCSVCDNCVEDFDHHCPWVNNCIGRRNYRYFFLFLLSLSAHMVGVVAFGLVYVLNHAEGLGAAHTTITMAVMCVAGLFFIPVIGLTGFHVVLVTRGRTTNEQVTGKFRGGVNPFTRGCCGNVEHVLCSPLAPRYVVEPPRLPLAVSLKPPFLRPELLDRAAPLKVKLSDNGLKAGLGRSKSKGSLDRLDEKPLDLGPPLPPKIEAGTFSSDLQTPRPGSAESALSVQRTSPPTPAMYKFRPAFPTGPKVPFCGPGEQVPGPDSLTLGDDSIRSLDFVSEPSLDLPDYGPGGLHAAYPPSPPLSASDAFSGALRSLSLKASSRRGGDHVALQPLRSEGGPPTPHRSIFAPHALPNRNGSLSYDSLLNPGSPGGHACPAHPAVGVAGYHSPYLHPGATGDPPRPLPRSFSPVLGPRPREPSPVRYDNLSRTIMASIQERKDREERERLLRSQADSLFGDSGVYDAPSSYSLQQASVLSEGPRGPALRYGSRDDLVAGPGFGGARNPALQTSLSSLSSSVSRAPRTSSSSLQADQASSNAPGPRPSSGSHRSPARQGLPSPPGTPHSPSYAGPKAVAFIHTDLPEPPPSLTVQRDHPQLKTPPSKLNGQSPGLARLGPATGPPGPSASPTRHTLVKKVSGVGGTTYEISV
# Sequence of ZDHHC7 isoform 2 (Q9NXF8 whole entry, looked up, canonical isoform): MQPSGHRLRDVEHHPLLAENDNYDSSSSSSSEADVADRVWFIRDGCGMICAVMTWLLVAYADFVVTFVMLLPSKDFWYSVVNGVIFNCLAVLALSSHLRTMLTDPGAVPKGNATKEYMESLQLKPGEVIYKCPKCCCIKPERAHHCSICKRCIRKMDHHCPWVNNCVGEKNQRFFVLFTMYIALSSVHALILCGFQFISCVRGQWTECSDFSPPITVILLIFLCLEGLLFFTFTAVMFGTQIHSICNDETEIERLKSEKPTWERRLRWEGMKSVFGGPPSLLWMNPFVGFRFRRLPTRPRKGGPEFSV
# Sequence of YY1 (P25490 whole entry, looked up): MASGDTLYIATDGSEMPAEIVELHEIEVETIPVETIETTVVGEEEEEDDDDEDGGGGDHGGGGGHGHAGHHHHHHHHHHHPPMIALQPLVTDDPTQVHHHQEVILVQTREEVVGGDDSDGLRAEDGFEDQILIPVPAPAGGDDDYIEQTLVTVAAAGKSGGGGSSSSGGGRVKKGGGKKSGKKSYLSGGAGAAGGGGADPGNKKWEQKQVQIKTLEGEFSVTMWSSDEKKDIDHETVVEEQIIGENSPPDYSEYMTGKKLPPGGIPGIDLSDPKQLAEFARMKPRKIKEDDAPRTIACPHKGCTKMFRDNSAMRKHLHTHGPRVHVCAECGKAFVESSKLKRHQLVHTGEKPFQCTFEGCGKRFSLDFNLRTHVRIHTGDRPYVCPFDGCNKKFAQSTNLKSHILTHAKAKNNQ
# Sequence of ZC3H8 (Q8N5P1 whole entry, looked up): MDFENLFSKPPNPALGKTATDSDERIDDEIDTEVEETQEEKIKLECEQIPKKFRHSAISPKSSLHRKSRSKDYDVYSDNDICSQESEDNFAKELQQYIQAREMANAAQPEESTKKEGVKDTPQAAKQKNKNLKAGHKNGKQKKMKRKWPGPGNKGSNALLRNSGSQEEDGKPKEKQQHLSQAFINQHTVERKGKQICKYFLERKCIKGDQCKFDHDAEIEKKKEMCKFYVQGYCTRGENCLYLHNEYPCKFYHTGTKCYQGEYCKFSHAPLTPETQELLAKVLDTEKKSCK
# Sequence of ZBTB21 (Q9ULJ3 whole entry, looked up): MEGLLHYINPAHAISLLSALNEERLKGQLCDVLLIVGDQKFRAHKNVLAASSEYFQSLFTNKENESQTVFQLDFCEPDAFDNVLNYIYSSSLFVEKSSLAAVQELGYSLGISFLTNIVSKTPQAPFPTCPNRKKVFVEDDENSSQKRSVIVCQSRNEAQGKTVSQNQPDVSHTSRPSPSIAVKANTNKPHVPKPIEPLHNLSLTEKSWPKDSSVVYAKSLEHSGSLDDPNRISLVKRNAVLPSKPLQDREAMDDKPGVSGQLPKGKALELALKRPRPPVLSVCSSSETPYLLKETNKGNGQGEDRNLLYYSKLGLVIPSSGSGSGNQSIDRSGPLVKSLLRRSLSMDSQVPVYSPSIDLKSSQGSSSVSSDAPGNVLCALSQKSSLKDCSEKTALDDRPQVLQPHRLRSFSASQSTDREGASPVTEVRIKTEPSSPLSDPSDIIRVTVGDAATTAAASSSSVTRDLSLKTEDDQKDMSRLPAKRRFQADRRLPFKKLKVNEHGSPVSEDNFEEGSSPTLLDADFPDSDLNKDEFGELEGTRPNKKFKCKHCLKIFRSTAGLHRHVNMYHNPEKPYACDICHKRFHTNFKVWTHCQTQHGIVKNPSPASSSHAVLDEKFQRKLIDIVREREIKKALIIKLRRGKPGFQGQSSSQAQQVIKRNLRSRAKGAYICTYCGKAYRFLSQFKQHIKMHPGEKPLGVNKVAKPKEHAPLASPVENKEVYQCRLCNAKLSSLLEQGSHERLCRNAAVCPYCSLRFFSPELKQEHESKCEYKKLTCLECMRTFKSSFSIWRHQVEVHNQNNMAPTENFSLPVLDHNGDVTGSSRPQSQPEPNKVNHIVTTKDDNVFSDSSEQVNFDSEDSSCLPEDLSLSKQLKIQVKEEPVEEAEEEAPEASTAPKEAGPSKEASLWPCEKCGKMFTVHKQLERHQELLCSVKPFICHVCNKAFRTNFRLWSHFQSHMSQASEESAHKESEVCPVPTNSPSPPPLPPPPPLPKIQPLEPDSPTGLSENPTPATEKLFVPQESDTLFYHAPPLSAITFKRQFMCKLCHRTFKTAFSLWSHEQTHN
# Sequence of ZDHHC5 (Q9C0B5 whole entry, looked up): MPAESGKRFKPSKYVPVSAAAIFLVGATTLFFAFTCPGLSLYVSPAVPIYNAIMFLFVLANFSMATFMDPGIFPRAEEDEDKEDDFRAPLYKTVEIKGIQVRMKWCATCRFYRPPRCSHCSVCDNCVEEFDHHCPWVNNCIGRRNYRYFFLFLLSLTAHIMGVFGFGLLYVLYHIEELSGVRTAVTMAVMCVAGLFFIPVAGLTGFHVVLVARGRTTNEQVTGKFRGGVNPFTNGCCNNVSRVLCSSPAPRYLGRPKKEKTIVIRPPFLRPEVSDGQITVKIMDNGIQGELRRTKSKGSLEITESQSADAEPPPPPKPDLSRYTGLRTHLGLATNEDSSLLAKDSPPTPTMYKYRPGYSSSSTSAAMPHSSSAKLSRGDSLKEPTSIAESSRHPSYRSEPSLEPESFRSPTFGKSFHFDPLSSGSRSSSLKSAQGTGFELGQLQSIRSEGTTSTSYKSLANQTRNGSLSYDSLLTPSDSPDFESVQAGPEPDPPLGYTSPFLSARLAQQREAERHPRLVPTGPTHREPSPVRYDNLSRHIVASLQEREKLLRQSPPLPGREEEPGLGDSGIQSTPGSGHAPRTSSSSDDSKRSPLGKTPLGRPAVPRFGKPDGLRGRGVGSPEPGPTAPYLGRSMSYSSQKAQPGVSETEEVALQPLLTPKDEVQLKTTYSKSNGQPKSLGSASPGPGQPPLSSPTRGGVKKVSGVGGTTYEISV
# Sequence of ZCCHC9 (Q8N567 whole entry, looked up): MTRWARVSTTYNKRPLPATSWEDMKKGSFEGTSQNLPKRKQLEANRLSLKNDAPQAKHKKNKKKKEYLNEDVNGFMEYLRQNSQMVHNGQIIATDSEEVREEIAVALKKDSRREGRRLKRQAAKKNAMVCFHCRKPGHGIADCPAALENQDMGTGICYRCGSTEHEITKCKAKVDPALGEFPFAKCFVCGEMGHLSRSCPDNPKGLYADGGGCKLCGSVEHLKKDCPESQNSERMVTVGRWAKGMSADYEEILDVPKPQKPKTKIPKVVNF
# Sequence of ZBTB43 (O43298 whole entry, looked up): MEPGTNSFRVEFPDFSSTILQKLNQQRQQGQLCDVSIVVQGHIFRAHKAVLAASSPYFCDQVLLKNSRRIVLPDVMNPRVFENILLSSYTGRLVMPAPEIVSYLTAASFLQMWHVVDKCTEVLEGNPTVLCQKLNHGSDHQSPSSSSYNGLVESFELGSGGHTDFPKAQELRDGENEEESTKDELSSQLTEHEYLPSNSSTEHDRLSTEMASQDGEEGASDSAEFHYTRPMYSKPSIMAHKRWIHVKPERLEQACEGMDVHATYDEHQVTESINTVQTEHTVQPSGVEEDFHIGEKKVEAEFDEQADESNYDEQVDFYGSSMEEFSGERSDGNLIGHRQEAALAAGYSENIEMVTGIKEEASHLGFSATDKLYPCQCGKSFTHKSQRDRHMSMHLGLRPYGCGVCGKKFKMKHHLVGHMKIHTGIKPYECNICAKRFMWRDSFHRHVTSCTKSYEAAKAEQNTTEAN
# Sequence of YWHAQ (P27348 whole entry, looked up): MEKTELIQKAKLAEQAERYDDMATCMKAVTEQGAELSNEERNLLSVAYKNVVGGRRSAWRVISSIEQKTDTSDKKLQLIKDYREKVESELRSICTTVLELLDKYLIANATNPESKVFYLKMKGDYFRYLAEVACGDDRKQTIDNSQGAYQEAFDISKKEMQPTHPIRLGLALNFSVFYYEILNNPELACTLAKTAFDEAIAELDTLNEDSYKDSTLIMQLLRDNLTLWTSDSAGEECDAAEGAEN
# Sequence of YWHAZ (UniProt P63104) (P63104 whole entry, looked up): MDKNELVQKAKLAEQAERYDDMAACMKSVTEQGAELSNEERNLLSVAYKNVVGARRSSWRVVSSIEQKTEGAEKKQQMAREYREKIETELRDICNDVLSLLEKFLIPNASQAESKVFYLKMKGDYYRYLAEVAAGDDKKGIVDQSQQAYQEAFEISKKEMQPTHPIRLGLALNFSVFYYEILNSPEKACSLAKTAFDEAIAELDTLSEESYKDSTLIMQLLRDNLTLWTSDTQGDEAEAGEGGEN
Compound,log2 fold change [1],log2 fold change [2],log2 fold change [3],log2 fold change [4],log2 fold change [5],log2 fold change [6],log2 fold change [7],log2 fold change [8],log2 fold change [9],log2 fold change [10],log2 fold change [11],log2 fold change [12],log2 fold change [13],log2 fold change [14],log2 fold change [15],log2 fold change [16],log2 fold change [17],log2 fold change [18],log2 fold change [19]
C/C(=N\NC(=O)c1cccc(S(=O)(=O)N2CCOCC2)c1)c1cc(Cl)ccc1O,0.005,0.204,-0.037,0.061,0.072,0.372 (active),0.068,0.02,0.01,-0.128,0.199,-0.224,-0.004,-0.048,0.003,0.057,,,
C=CC(=O)N1CCC[C@@H](n2nc(-c3ccc(Oc4ccccc4)cc3)c3c(N)ncnc32)C1 [ibrutinib],-0.013,0.002,-0.167,0.019,-0.032,0.125,-0.174,0.064,0.002,0.03,-0.041,0.06,-0.029,-0.004,0.02,,-0.05,0.043,
Cc1ccc(NC(=O)c2ccc(CN3CC[C@H](N(C)C)C3)c(C(F)(F)F)c2)cc1Nc1nccc(-c2cncnc2)n1 [bafetinib],-0.008,-0.035,-0.131,-0.022,-0.044,-0.08,0.194,-0.006,0.033,0.052,0.018,0.144,-0.007,0.104,0,,0.07,-0.03,
CN(CCOc1ccc(C[C@@H]2SC(=O)NC2=O)cc1)c1ccccn1 (racemic) [rosiglitazone],0.038,0.012,0.019,0.008,-0.015,0.063,0.103,0.052,-0.036,-0.171,0.086,-0.131,0.052,0.059,-0.016,,0.063,0.038,
NC(=O)c1cnc(N[C@@H]2CCCC[C@@H]2N)nc1Nc1cccc(-n2nccn2)c1,-0.05,0.172,-0.186,0.108,-0.037,-0.025,-0.044,0.092,-0.221,0.08,-0.054,0.049,-0.003,-0.001,-0.01,-0.064,,,
Cc1cc(Nc2cc(N3CCN(C)CC3)nc(Sc3ccc(NC(=O)C4CC4)cc3)n2)n[nH]1 [tozasertib],0.019,0.046,0.176,0.045,0.099,0.014,-0.219,0.063,0.061,0.058,0.047,0.04,-0.02,0.006,-0.057,-0.04,0.299,-0.041,
CC(C)(C)Cn1c(N)nc2ccc(-c3[nH]c(C(C)(C)C)nc3-c3ccc(F)cc3)nc21 [ralimetinib],-0.063,0.237,-0.031,0.145,0.002,0.169,0.121,0.012,0.03,0.047,0.035,0.017,-0.099,-0.187,-0.001,-0.033,,,
COc1cc(Nc2ncc3c(n2)-c2ccc(Cl)cc2C(c2c(F)cccc2OC)=NC3)ccc1C(=O)O [alisertib],0.012,-0.001,-0.041,-0.028,-0.062,0.021,-0.154,,-0.085,-0.082,0.024,-0.083,-0.02,-0.052,-0.107,,0.136,,
C[C@@H]1COCCN1c1cc(C2(S(C)(=O)=O)CC2)nc(-c2cccc3[nH]ccc23)n1,0.025,0.074,0.165,0.011,0.02,0.22,-0.101,-0.088,-0.008,-0.151,0.119,-0.381,0.005,0.131,-0.011,-0.037,,0.284,0.067
NC1(c2ccc(-c3nc4ccn5c(=O)[nH]nc5c4cc3-c3ccccc3)cc2)CCC1,-0.056,0.007,-0.206,0.066,0.011,0.106,0.047,,0.032,0.181,-0.091,0.218,-0.06,-0.027,-0.027,,-0.143,,
FC(F)(F)c1ccc(/C=C/c2nc(COc3ccc(CCCCn4ccnn4)cc3)co2)cc1 [mubritinib],0.045,0.049,0.11,0.015,-0.055,-0.294 (active),0.003,,-0.042,-0.102,-0.049,-0.087,0.051,0.03,0.025,,-0.131,,
Cc1ccc2c(=O)c3ccccc3n(CCCN)c2c1C,-0.072,-0.055,0.029,-0.009,-0.433 (active),0.038,-0.183,-1.06 (active),-0.612 (active),-0.277,-0.091,-0.187,0.037,0.028,0.08,0.005,1.05 (active),0.02,
CC[C@H](C)[C@H](NC(=O)[C@H]([C@@H](C)CC)N(C)C(C)=O)C(=O)N[C@H](C(=O)N[C@@H](CC(C)C)C(=O)[C@@]1(C)CO1)[C@@H](C)O [epoxomicin],0.018,0.111,-0.075,0.041,-0.003,0.077,-0.168,-0.054,-0.059,-0.107,0.1,-0.303,-0.044,-0.102,-0.083,0.124,,-0.037,-0.052
CC(=O)c1cnc2ccc(-c3cc(Cl)c(O)c(Cl)c3)nc2c1N[C@H]1CC[C@H](CN(C)C)CC1,-0.019,0.118,-0.081,0.06,-0.084,-0.131,-0.42 (active),0.008,-0.155,0.006,-0.165,0.143,-0.007,0.026,-0.049,-0.017,,,
O=C1NC(=O)/C(=C\c2ccc3nccnc3c2)S1,0.023,0.003,-0.01,-0.012,0.004,-0.05,0.156,-0.054,0.035,0.044,0.021,-0.015,0.11,0.095,0.007,,0.171,-0.002,
CCCc1cc(C)[nH]c(=O)c1CNC(=O)c1cc(-c2ccnc(N3CCN(C)CC3)c2)cc2c1cnn2C(C)C,-0.031,0.241,-0.393,0.056,-0.006,0.004,-0.008,,-0.011,-0.027,0.029,0.057,-0.061,-0.079,0.095,,-0.158,,
CC(C)(O)CC(=O)NCCn1ccc2ncnc(Nc3ccc(Oc4cccc(C(F)(F)F)c4)c(Cl)c3)c21,-0.013,-0.084,0.021,0.027,-0.026,-0.323 (active),0.101,0.175,0.034,0.064,-0.179,0.166,0.062,-0.082,0.033,-0.026,,0.486 (active),-0.932 (active)
